Experimental data as given in the supplement of paper PMC11732987, “Enantioselective OTUD7B fragment discovery through chemoproteomics screening and high-throughput optimisation” (Communications Chemistry, 2025).

How the values were obtained:
Assay in all cases: log2 ratio of Biotin-Ahx-Ub-VS probe labelling (compound/DMSO); higher = less target engagement, active = hit call of the paper (q ≤ 0.05, log2 ratio ≤ -1)
Details in all cases: treatment time: 3 h
[1] = compound: CCC1N(CCc2sccc12)C(=O)CCl
Method in brief: (§1)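 For activity-based profiling, 495 µg portions of HEK293T lysate in Tris/CHAPS/IGEPAL buffer with protease inhibitors were treated in triplicate with compound at 50 or 200 µM or with DMSO for 3 h. A 1 h incubation with Biotin-Ahx-Ub-VS (0.5 µM final) followed, then NeutrAvidin enrichment, LysC and trypsin digestion and diaPASEF LC-MS/MS. The compound/DMSO base-two log ratios were averaged from median-normalised label-free quantities using an unpaired t-test. Proteins needed at least 2 unique peptides to be included.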

[2] = compound: CN1c2ccccc2C(CS1(=O)=O)NC(=O)CCl
Method in brief: as §1

[3] = compound: Cl.ClCC(=O)N1CCc2ncncc2C1
Method in brief: as §1

[4] = compound: Cl.Cn1ncc2C(CCCc12)NC(=O)CCl
Method in brief: as §1

[5] = compound: ClCC(=O)NC1CCOc2ccccc12
Method in brief: as §1

[6] = compound: ClCC(=O)NC1CCCc2ccccc12
Method in brief: (§2)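 Values are average ratios of compound to vehicle from an unpaired t-test, limited to proteins with at least two unique peptides. HEK293T lysate (495 µg per sample, in Tris/CHAPS/IGEPAL buffer with protease inhibitors) was exposed in triplicate to a concentration series of compound or to vehicle for 3 h, then to Biotin-Ahx-Ub-VS at 0.5 µM final for 1 h. Labelled deubiquitinases were enriched on NeutrAvidin, digested with LysC and trypsin, and analysed by diaPASEF LC-MS/MS. Ratios are given on a log2 scale from Spectronaut label-free protein quantities normalised to the global median.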

[7] = compound: ClCC(=O)N[C@@H]1CCCc2ccccc12
Method in brief: as §2

[8] = compound: ClCC(=O)N[C@H]1CCCc2ccccc12
Method in brief: as §2

[9] = compound: CCC1N(CCc2cc(OC)c(Cl)cc12)C(=O)CCl
Method in brief: as §1

[10] = compound: CCCC1N(CCc2cc(OC)c(OC)cc12)C(=O)CCl
Method in brief: as §1

Measured: log2 ratio of Biotin-Ahx-Ub-VS probe labelling

USP9X (UniProt Q93008)
Sequence of UniProt Q93008 (Q93008 whole entry): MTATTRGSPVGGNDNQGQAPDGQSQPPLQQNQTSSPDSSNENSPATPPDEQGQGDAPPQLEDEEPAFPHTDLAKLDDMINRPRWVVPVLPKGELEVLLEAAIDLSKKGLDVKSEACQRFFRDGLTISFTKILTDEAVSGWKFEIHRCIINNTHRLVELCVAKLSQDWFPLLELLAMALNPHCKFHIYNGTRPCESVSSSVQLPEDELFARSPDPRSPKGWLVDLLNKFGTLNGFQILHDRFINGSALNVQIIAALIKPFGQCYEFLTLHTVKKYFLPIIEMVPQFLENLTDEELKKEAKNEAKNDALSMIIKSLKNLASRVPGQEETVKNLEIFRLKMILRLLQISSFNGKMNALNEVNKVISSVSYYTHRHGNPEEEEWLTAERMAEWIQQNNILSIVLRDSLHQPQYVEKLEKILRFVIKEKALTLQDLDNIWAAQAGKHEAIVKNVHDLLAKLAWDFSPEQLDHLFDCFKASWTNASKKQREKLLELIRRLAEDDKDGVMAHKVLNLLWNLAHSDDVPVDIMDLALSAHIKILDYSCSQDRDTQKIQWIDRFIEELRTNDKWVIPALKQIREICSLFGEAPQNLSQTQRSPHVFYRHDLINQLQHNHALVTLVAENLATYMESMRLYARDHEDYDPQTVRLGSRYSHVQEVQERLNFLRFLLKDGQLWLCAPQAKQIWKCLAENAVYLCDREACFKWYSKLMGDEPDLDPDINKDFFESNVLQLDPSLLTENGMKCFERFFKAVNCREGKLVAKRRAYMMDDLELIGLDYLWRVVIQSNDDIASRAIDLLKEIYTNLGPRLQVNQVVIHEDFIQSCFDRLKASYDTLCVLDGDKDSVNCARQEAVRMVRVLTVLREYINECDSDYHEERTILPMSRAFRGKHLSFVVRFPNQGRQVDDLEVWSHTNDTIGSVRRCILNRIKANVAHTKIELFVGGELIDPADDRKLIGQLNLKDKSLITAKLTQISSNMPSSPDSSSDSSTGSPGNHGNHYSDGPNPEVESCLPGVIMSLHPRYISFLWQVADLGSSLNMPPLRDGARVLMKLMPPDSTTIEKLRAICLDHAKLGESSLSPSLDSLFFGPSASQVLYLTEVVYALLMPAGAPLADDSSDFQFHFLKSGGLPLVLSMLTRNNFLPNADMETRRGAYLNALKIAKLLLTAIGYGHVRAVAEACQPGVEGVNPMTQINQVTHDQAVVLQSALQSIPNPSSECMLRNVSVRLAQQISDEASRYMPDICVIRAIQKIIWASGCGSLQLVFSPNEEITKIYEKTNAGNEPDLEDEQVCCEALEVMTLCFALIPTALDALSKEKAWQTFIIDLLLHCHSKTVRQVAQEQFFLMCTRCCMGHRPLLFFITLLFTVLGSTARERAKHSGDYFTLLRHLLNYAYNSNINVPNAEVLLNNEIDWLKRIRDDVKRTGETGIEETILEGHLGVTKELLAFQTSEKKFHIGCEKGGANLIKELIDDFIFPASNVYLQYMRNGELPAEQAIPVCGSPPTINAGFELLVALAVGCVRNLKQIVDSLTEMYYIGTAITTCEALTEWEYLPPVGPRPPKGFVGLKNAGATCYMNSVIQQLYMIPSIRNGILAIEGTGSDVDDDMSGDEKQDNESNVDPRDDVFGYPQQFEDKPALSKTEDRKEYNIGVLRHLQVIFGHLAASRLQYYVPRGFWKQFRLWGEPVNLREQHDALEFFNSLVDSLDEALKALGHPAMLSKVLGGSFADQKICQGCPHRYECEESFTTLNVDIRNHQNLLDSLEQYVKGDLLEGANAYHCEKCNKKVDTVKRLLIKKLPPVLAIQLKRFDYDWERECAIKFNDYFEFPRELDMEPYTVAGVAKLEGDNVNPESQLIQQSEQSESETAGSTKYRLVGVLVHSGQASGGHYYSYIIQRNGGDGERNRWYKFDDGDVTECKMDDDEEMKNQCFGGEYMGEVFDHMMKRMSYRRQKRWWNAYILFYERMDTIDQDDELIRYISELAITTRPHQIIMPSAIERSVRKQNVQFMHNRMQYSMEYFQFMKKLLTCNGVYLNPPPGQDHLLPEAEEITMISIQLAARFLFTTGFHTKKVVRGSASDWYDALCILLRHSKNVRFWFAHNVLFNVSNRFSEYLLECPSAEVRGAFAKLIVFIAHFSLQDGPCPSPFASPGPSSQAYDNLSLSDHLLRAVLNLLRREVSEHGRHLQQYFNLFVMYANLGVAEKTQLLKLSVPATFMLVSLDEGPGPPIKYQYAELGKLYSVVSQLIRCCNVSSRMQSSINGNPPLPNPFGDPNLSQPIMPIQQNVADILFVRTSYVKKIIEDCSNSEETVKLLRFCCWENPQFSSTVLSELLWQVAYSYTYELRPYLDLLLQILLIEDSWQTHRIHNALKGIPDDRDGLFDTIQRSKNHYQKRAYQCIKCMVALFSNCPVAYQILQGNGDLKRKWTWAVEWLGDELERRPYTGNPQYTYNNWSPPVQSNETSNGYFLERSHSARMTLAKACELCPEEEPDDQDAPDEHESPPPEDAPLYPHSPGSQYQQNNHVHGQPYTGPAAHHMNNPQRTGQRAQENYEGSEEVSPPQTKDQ
inactive: [1]; compound concentration: 50uM -0.0428 | [1]; compound concentration: 200uM -0.401 | [2]; compound concentration: 50uM -0.081 | [2]; compound concentration: 200uM -0.107 | [3]; compound concentration: 50uM -0.026 | [3]; compound concentration: 200uM -0.376 | [4]; compound concentration: 50uM 0.251 | [4]; compound concentration: 200uM 0.139 | [5]; compound concentration: 50uM 0.133 | [5]; compound concentration: 200uM -0.133 | [6]; compound concentration: 0.78uM -0.00765 | [6]; compound concentration: 1.56uM 0.093 | [6]; compound concentration: 3.13uM -0.0291 | [6]; compound concentration: 6.25uM 0.0092 | [6]; compound concentration: 12.5uM -0.0222 | [6]; compound concentration: 25uM -0.0898 | [6]; compound concentration: 50uM -0.0629 | [6]; compound concentration: 100uM -0.0253 | [6]; compound concentration: 200uM -0.0679 | [7]; compound concentration: 0.78uM -0.0702 | [7]; compound concentration: 1.56uM 0.0356 | [7]; compound concentration: 3.13uM 0.00372 | [7]; compound concentration: 6.25uM -0.00489 | [7]; compound concentration: 12.5uM -0.0481 | [7]; compound concentration: 25uM -0.0408 | [7]; compound concentration: 50uM -0.128 | [7]; compound concentration: 100uM -0.121 | [7]; compound concentration: 200uM -0.242 | [8]; compound concentration: 0.78uM -0.0701 | [8]; compound concentration: 1.56uM 0.0195 | [8]; compound concentration: 3.13uM 0.0203 | [8]; compound concentration: 6.25uM 0.0759 | [8]; compound concentration: 12.5uM -0.0293 | [8]; compound concentration: 25uM -0.0731 | [8]; compound concentration: 50uM -0.0138 | [8]; compound concentration: 100uM -0.119 | [8]; compound concentration: 200uM -0.256 | [9]; compound concentration: 50uM -0.0734 | [9]; compound concentration: 200uM -0.969 | [10]; compound concentration: 50uM -0.249 | [10]; compound concentration: 200uM -0.82

COPS5 (UniProt Q92905)
Sequence of UniProt Q92905 (Q92905 whole entry, looked up): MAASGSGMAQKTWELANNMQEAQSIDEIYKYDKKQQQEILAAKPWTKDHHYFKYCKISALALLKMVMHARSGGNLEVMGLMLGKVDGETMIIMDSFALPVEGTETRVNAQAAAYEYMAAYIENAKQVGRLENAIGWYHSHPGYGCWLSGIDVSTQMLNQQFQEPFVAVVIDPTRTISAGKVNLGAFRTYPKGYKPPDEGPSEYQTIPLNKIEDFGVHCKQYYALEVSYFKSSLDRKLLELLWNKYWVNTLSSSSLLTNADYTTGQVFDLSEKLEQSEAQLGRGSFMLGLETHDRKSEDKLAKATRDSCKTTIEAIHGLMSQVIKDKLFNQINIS
inactive: [1]; compound concentration: 50uM -0.164 | [1]; compound concentration: 200uM 0.0997 | [2]; compound concentration: 50uM -0.182 | [2]; compound concentration: 200uM 0.168 | [3]; compound concentration: 50uM -0.296 | [3]; compound concentration: 200uM -0.179 | [4]; compound concentration: 50uM -0.177 | [4]; compound concentration: 200uM -0.131 | [5]; compound concentration: 50uM 0.175 | [5]; compound concentration: 200uM -0.0253 | [6]; compound concentration: 0.78uM 0.0364 | [6]; compound concentration: 1.56uM -0.0289 | [6]; compound concentration: 3.13uM -0.0264 | [6]; compound concentration: 6.25uM 0.0604 | [6]; compound concentration: 12.5uM -0.134 | [6]; compound concentration: 25uM -0.0881 | [6]; compound concentration: 50uM -0.183 | [6]; compound concentration: 100uM -0.315 | [6]; compound concentration: 200uM -0.041 | [7]; compound concentration: 0.78uM -0.237 | [7]; compound concentration: 1.56uM -0.152 | [7]; compound concentration: 3.13uM -0.15 | [7]; compound concentration: 6.25uM 0.209 | [7]; compound concentration: 12.5uM -0.0611 | [7]; compound concentration: 25uM -0.26 | [7]; compound concentration: 50uM -0.29 | [7]; compound concentration: 100uM -0.155 | [7]; compound concentration: 200uM 0.052 | [8]; compound concentration: 0.78uM -0.209 | [8]; compound concentration: 1.56uM 0.0351 | [8]; compound concentration: 3.13uM -0.059 | [8]; compound concentration: 6.25uM -0.0717 | [8]; compound concentration: 12.5uM 0.171 | [8]; compound concentration: 25uM 0.148 | [8]; compound concentration: 50uM -0.0575 | [8]; compound concentration: 100uM 0.0499 | [8]; compound concentration: 200uM -0.0918 | [9]; compound concentration: 50uM 0.0938 | [9]; compound concentration: 200uM 0.311 | [10]; compound concentration: 50uM -0.111 | [10]; compound concentration: 200uM 0.0826
